Legend:
[1] = target: Fibroblast growth factor receptor 4 (Homo sapiens) (UniProt P22455); conditions: at 1 µM;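 note: reported figure is the averaged percent inhibition of FGFR4, from the GSK PKIS kinase screening panel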
[2] = target: Tyrosine-protein kinase Fgr (Homo sapiens) (UniProt P09769); conditions: at 0.1 µM
[3] = target: Tyrosine-protein kinase Fgr (Homo sapiens) (UniProt P09769); conditions: at 1 µM
[4] = target: Vascular endothelial growth factor receptor 1 (Homo sapiens) (UniProt P17948); conditions: at 0.1 µM
[5] = target: Vascular endothelial growth factor receptor 1 (Homo sapiens) (UniProt P17948); conditions: at 1 µM
[6] = target: Receptor-type tyrosine-protein kinase FLT3 (Homo sapiens) (UniProt P36888); conditions: at 0.1 µM
[7] = target: Receptor-type tyrosine-protein kinase FLT3 (Homo sapiens) (UniProt P36888); conditions: at 1 µM
[8] = test system: T1, Receptor-type tyrosine-protein kinase FLT3 (Homo sapiens), P36888 [D835Y]; conditions: at 0.1 µM
T1 sequence (whole entry): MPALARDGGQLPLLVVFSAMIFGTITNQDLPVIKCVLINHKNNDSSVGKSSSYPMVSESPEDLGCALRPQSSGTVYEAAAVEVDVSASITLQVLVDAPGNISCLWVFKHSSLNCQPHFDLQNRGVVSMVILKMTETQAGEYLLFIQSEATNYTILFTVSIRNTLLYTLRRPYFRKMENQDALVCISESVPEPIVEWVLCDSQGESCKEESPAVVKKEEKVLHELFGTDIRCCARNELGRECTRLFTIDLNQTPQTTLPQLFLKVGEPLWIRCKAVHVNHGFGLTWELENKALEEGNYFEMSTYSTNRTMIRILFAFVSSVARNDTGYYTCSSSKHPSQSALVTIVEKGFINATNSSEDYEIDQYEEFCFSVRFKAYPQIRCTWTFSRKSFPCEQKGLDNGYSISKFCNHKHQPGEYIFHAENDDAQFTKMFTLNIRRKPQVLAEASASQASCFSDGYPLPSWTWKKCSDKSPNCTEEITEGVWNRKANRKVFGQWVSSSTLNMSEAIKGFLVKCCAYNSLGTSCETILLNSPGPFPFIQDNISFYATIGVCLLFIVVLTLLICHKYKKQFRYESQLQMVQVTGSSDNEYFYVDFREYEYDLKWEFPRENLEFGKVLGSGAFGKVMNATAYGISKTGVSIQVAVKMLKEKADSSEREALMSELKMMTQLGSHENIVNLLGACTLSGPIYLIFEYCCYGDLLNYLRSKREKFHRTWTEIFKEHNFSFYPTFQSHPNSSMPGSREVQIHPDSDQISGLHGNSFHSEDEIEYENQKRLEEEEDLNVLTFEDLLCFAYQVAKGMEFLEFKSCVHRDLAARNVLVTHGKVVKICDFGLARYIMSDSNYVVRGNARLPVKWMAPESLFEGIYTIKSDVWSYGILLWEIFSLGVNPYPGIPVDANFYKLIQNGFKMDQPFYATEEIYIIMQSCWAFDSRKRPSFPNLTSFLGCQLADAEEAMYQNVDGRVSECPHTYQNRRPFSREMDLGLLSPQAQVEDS

[9] = target: Non-receptor tyrosine-protein kinase TYK2 (Homo sapiens) (UniProt P29597); conditions: at 1 µM;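 note: values are mean percent inhibition of TYK2 kinase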
[10] = target: T2, Tyrosine-protein kinase receptor TYRO3 (Homo sapiens) (UniProt Q06418); conditions: at 0.1 µM
T2 sequence (whole entry): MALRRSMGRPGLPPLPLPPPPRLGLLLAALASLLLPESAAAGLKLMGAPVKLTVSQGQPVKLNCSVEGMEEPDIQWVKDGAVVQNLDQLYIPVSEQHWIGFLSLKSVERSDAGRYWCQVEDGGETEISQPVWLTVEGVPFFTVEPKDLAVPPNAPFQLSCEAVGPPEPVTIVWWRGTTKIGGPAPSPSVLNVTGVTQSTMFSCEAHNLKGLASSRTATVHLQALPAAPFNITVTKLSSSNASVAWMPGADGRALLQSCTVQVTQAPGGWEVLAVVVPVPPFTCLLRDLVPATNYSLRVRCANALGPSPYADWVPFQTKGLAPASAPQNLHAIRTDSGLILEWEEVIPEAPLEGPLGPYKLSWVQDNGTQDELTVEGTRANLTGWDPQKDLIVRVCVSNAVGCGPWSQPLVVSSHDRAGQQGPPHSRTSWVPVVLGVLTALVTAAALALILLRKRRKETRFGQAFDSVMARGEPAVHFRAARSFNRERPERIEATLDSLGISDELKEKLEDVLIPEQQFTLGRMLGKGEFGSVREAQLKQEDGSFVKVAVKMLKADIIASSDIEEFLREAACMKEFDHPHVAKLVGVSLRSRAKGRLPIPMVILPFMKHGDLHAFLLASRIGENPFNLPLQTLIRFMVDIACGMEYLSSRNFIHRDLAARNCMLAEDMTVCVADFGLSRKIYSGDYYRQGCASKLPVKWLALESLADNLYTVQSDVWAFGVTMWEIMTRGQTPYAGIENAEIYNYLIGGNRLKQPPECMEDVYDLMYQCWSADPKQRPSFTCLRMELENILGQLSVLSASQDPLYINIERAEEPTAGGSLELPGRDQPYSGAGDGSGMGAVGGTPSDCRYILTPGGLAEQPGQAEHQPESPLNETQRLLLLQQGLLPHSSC

[11] = target: T2, Tyrosine-protein kinase receptor TYRO3 (Homo sapiens); conditions: at 1 µM
[12] = target: Tyrosine-protein kinase Yes (Homo sapiens) (UniProt P07947); conditions: at 0.1 µM
[13] = target: Tyrosine-protein kinase Yes (Homo sapiens) (UniProt P07947); conditions: at 1 µM
[14] = target: T3, Tyrosine-protein kinase ZAP-70 (Homo sapiens) (UniProt P43403); conditions: at 0.1 µM
T3 sequence (whole entry): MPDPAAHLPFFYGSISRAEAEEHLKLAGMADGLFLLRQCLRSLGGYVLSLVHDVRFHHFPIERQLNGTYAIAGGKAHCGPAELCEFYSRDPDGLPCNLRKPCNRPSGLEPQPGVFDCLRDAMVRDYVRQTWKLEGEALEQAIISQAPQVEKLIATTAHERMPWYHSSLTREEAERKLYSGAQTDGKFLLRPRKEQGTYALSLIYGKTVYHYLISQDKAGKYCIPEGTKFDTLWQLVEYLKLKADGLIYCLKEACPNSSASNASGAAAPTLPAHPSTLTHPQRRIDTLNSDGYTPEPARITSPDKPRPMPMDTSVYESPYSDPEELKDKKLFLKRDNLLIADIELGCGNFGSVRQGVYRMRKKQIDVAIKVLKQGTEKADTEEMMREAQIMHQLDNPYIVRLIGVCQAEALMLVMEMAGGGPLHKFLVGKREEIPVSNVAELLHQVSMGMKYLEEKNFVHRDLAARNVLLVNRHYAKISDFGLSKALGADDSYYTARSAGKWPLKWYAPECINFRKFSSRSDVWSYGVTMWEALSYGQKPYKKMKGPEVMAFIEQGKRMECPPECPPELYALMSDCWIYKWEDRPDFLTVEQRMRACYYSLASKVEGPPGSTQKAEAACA

[15] = target: T3, Tyrosine-protein kinase ZAP-70 (Homo sapiens); conditions: at 1 µM
[16] = target: Serine/threonine-protein kinase B-raf (Homo sapiens) (UniProt P15056); conditions: at 0.1 µM
[17] = target: Serine/threonine-protein kinase B-raf (Homo sapiens) (UniProt P15056); conditions: at 1 µM
[18] = test system: Serine/threonine-protein kinase B-raf (Homo sapiens), P15056 [V600E]; conditions: at 0.1 µM
[19] = test system: Serine/threonine-protein kinase B-raf (Homo sapiens), P15056 [V600E]; conditions: at 1 µM
[20] = target: RAF proto-oncogene serine/threonine-protein kinase (Homo sapiens) (UniProt P04049); conditions: at 0.1 µM;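 note: values are mean CRAF kinase inhibition from profiling of the GSK Published Kinase Inhibitor Set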
Sequence of RAF proto-oncogene serine/threonine-protein kinase (Homo sapiens) (P04049 whole entry): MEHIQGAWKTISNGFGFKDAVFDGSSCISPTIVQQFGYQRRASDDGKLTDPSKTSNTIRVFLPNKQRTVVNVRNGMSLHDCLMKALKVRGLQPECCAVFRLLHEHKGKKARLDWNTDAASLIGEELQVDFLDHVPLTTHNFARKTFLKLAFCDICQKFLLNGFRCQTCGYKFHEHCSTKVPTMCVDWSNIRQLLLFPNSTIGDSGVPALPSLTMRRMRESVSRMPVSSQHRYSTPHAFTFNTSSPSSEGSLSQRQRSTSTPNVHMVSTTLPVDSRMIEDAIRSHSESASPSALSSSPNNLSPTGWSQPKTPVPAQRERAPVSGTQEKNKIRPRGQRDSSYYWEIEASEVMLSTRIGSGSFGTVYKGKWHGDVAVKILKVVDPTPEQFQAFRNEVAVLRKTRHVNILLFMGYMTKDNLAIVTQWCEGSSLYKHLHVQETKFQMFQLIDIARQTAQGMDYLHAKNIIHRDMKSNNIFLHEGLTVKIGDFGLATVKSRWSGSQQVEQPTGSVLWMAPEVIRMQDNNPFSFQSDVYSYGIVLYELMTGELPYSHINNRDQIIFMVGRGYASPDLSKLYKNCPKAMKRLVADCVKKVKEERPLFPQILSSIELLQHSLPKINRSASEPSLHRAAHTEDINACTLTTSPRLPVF

Sequence of Fibroblast growth factor receptor 4 (Homo sapiens) (P22455 22-802 limits assumed): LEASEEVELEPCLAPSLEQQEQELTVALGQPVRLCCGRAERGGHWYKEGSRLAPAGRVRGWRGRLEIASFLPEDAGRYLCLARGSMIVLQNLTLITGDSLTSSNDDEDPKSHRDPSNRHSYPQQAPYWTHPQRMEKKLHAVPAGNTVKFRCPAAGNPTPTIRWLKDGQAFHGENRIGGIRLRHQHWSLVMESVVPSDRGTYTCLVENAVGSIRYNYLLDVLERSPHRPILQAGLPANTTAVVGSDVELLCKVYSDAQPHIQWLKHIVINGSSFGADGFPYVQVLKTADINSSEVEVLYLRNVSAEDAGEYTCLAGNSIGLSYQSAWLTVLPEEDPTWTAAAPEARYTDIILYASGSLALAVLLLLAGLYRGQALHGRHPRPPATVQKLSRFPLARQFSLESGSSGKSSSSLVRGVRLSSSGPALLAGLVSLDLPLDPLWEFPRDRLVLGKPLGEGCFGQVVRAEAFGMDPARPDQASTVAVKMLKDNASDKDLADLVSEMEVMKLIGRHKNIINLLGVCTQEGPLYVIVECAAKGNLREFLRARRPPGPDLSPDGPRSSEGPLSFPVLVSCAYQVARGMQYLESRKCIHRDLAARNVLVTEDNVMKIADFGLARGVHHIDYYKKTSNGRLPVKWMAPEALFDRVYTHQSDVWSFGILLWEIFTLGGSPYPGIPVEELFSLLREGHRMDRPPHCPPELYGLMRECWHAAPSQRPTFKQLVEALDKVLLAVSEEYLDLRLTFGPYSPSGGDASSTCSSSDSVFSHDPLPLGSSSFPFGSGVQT
Sequence of Vascular endothelial growth factor receptor 1 (Homo sapiens) (P17948 whole entry): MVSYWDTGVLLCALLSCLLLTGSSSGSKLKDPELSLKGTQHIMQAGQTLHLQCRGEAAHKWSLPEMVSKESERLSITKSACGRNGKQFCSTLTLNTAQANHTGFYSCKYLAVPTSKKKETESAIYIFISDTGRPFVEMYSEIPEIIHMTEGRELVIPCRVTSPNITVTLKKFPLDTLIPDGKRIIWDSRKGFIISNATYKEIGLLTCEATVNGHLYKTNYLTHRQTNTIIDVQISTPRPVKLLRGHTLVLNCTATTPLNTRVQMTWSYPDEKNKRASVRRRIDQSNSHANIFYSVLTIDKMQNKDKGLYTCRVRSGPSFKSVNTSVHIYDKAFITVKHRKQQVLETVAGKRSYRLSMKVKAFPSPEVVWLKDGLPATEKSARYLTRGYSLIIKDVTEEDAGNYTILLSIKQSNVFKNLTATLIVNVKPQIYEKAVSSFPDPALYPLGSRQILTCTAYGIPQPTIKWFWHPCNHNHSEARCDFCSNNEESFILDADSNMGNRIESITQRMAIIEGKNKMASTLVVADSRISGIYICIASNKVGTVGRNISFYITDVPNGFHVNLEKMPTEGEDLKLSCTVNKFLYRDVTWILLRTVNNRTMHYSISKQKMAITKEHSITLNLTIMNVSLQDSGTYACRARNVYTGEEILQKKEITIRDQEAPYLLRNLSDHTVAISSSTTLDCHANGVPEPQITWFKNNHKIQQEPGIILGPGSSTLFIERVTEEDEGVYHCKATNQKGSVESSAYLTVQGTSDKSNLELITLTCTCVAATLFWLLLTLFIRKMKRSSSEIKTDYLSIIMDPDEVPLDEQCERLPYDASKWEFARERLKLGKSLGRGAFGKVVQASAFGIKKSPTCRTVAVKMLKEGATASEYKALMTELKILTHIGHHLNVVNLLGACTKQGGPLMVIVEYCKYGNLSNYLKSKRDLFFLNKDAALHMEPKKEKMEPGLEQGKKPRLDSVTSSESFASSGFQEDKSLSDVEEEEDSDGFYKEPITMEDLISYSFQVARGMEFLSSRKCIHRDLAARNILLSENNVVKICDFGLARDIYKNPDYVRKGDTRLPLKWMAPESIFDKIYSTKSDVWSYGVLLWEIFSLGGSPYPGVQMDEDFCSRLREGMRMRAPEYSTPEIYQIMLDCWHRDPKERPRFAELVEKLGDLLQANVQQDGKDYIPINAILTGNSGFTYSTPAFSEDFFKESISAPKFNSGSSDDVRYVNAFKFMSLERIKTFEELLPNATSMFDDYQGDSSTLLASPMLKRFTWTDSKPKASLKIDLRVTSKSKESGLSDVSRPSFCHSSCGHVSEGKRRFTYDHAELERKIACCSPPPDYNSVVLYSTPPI
Sequence of Serine/threonine-protein kinase B-raf (Homo sapiens), P15056 [V600E] (P15056 whole entry V600E): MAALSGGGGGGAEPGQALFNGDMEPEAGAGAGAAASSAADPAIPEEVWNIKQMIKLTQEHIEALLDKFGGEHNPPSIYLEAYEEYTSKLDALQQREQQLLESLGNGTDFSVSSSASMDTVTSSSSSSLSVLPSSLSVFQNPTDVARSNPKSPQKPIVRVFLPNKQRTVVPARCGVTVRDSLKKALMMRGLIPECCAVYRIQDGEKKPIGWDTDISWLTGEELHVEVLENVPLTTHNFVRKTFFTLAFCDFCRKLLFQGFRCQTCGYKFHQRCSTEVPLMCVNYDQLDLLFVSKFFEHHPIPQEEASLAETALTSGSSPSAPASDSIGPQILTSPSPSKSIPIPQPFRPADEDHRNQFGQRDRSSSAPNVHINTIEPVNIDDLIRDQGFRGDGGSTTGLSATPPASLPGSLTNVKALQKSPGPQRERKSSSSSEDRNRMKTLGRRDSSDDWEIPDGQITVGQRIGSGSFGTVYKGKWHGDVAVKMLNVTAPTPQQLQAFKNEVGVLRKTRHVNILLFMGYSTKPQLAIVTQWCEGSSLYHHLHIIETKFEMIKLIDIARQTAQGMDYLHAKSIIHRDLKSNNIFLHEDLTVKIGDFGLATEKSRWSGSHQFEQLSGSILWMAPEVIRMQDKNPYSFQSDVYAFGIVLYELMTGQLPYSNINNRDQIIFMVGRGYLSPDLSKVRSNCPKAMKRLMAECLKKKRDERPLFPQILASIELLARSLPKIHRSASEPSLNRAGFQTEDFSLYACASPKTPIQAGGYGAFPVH
Sequence of Serine/threonine-protein kinase B-raf (Homo sapiens) (P15056 whole entry): as the sequence (P15056 whole entry V600E) above, with E600V counted along it
Sequence of Tyrosine-protein kinase Yes (Homo sapiens) (P07947 2-543 limits assumed): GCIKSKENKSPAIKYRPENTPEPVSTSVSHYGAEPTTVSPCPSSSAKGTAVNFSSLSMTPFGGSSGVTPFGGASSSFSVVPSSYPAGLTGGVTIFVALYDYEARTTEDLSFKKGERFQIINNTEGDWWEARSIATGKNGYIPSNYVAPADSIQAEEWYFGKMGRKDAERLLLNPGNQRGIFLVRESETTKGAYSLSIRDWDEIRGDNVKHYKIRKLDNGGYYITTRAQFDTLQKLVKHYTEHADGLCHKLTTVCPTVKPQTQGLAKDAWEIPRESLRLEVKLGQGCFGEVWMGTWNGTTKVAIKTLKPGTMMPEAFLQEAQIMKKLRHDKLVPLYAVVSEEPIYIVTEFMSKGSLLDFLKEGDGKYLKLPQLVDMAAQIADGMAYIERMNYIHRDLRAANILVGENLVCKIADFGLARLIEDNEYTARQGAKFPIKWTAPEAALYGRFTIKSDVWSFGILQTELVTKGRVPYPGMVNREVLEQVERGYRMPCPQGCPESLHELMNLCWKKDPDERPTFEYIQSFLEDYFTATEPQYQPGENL
Sequence of Tyrosine-protein kinase Fgr (Homo sapiens) (P09769 2-529 limits assumed): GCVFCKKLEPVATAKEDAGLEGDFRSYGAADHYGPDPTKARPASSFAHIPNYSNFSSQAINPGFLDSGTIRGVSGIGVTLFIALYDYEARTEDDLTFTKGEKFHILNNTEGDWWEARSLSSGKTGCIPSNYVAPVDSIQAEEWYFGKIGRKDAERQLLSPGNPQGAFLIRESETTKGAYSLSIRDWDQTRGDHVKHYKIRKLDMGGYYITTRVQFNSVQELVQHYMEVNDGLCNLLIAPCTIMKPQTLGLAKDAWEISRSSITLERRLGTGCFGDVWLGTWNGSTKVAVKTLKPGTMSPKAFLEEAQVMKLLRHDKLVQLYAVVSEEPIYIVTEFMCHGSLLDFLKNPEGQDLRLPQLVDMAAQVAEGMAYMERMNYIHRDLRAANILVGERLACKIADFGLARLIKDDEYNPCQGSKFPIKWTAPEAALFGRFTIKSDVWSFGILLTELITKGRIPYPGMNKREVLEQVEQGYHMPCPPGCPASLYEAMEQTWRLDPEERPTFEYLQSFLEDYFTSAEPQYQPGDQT

Row | Compound | inhibition [1] | inhibition [2] | inhibition [3] | inhibition [4] | inhibition [5] | inhibition [6] | inhibition [7] | inhibition [8] | inhibition [9] | inhibition [10] | inhibition [11] | inhibition [12] | inhibition [13] | inhibition [14] | inhibition [15] | inhibition [16] | inhibition [17] | inhibition [18] | inhibition [19] | inhibition [20]
1 | CCS(=O)(=O)c1ccc(OC)c(Nc2ncc(-c3cccc(-c4ccccc4F)c3)o2)c1 | 16.3% | 11.9% | 52.1% | 24.9% | 68.4% | 6.25% | 30% | 5.31% | 1.31% | 3.28% | 19.6% | 25.7% | 73% | 1.06% | -0.05% | 1.09% | 1.46% | 0.74% | 1.89% | -0.07%
2 | COc1cc(Nc2ncc3c(C)nc(-c4cccc(Oc5ccccc5)c4)n3n2)cc(OC)c1OC | 1.97% | 0.02% | 4.22% | 0.68% | 2.1% | 3.86% | 28.5% | 3.72% | -3.18% | 2% | 5.32% | -0.14% | 7.34% | 1.87% | -1.81% | 3.08% | 12.2% | 2.54% | 11.4% | 2.2%
3 | CCc1nccc2c1nc(-c1nonc1N)n2CC | 1.32% | -0.77% | 3.85% | -0.82% | 1.6% | -0.04% | 0.33% | -2.37% | -2.82% | -0.74% | -0.82% | 0.39% | 1.95% | 1.4% | 0.96% | -0.39% | 1.49% | 0.46% | 1.01% | -4.45%
4 | c1ccc(-c2n[nH]cc2-c2ccnc(-c3ccc(OCCN4CCOCC4)cc3)c2)nc1 | 4.93% | 4.14% | 6.86% | 3.88% | 15.6% | -2.01% | 1.37% | -0.15% | 1.87% | -0.18% | -0.82% | -1.99% | 2.34% | 5% | 0.13% | -2.91% | -2.83% | -4.04% | -1.12% | -0.28%
5 | COc1ccc2ncn(-c3cc(O[C@H](C)c4ccccc4Cl)c(C(N)=O)s3)c2c1 | -2.23% | 2.3% | 3.06% | 0.27% | 3.7% | -1.31% | 4.52% | 2.46% | -5.78% | 3.88% | 3.45% | 1.1% | 0.5% | -4.58% | 0.58% | 5.68% | 4.96% | 3.17% | 3.29% | 0.5%
6 | COc1cc(N2CCN(C(C)C)CC2)ccc1Nc1nc(Nc2ccc(F)cc2C(=O)NC[C@@H](O)CO)c2cc[nH]c2n1 | -2.11% | 4.37% | 1.14% | 1.41% | 1.28% | 1.53% | 2.54% | 0.41% | -2.95% | 2.87% | 5.76% | 1.99% | 12.3% | -0.52% | 5.52% | 6.98% | 5.88% | 7.48% | 4.83% | -2.46%
7 | Fc1ccc(-c2ncn(C3CCNCC3)c2-c2ccnc(Oc3ccc(F)c(F)c3)n2)cc1 | -4.24% | 2.76% | 3.69% | 0.45% | 4.56% | -1.09% | 4.18% | -2.41% | -5.44% | 1.82% | 1.35% | 2.3% | 0.42% | -5.04% | -3.78% | 6.07% | 6.2% | 4.48% | 4.06% | -1.78%
8 | COc1ccc2cc(-c3c(-c4ccncc4)nc(-c4ccc(S(C)(=O)=O)cc4C)n3C)ccc2c1 | 2.96% | 3.77% | 4.62% | 0.91% | 2.09% | 1.65% | 1% | -1.54% | -1.13% | 2.19% | 5.53% | 3.64% | 20.9% | -0.34% | 0.82% | 6.36% | 6.36% | 6.6% | 5.85% | 5.5%
9 | C[C@@H](Oc1cc(-n2cnc3ccc(OC4CCN(C)CC4)cc32)sc1C(N)=O)c1ccccc1Cl | -1.19% | 3.65% | 4.89% | 1.54% | 3.12% | 3.07% | 14.4% | 1.72% | -7.54% | 2.39% | 4.84% | -0.81% | 3.04% | -2.84% | -1.32% | 5.72% | 7.68% | 4.5% | 3.24% | 2.09%
10 | NCc1ccc(-n2c(-c3nonc3N)nc3cnccc32)cc1 | 0.49% | 1.73% | 3.12% | 1.08% | 1.4% | 1.23% | 3.45% | -4.05% | -2.73% | 1.87% | 3.1% | 0.26% | 3.43% | – | 6.32% | 7.22% | 9.93% | 8.7% | 8.53% | 8.42%
11 | NS(=O)(=O)c1ccc(N/N=C2\C(=O)Nc3ccc(C(=O)NCCCn4ccnc4)cc32)cc1 | 2.46% | 5.97% | 13.4% | 0.63% | 5.48% | 3.35% | 18.5% | 2.34% | -1.72% | 4.1% | 9.93% | 5.35% | 24.1% | 0.31% | 8.11% | 10.7% | 38.4% | 11.3% | 38.9% | 5.92%
12 | COc1cc2ncn(-c3cc(OCc4cccs4)c(C(N)=O)s3)c2cc1OC | 1.23% | 11.1% | 13.7% | 2.16% | 10.3% | 0.99% | 4.24% | -6.36% | 0.53% | 2.86% | 8.04% | 4.84% | 21.2% | -0.46% | 3.04% | 1.7% | 0.38% | 2.45% | 0.77% | 1.73%
13 | CN(c1ccc(NC(=O)Nc2c(Cl)cccc2Cl)cc1)c1ccnc(Nc2cccc(CS(C)(=O)=O)c2)n1 | 2.06% | 24.3% | 51.9% | 38.5% | 51% | 78.2% | 84.9% | 28.2% | 1.51% | 4.61% | 17.4% | 17.6% | 28.2% | 4.97% | 9.82% | 1.79% | 4.11% | 2.49% | 5.8% | 0.7%
